# Measured values reported in PubChem BioAssay (EPA / NIEHS).
# Results filed as inconclusive are left out. Activity calls are given as the source filed them. Rule for the calls, unless noted: active = hit-call score of the fitted dose curve at least 0.9, where 1 is the maximum; inconclusive = response in the unintended direction; inactive = score below 0.9.
# What was measured:
# [1] = TOX21_p53_BLA_p2_viability: Viability Assessment in the Tox21 HCT-116 p53 Agonism Beta-lactamase Assay, Phase 2 (AID 2283591);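 note: compound exposure lasted 16 h at 37 °C; actives lower the ATP signal meaning cytotoxicity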
# Method in brief: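 HCT116 p53-bla cells, 4000/well, dosed after 5 h plating (217-fold dilution of DMSO stocks) and incubated 16 h at 37C. Viability taken as cellular ATP by CellTiter-Glo luminescence after 30 min RT; signal loss marks cytotoxicity.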
# [2] = molecular target: Cellular tumor antigen p53 (Homo sapiens) (UniProt P04637); test: TOX21_p53_BLA_p2_ratio: Tox21 HCT-116 p53 Agonism Beta-lactamase Assay, Ratio, Phase 2 (AID 2283592)
# Method in brief: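 HCT116 p53-bla; 4000 cells/well; 5 h pre-incubation; cpd in DMSO, 217-fold dilution; 16 h 37C/5% CO2; CCF4-AM 2 h RT; Ex 405, Em 460/530 ratio; DMSO = baseline; positive fitting direction.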
# [3] = molecular target: Cellular tumor antigen p53 (Homo sapiens) (UniProt P04637); test: TOX21_p53_BLA_p3_ratio: Tox21 HCT-116 p53 Agonism Beta-lactamase Assay, Ratio, Phase 3 (AID 2283596)
# Method in brief: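 HCT116 p53-bla cells (4000/well) given compound in DMSO (217-fold dilution) after 5 h, incubated 16 h at 37C. CCF4-AM substrate 2 h at room temperature; 460/530 nm emission ratio, gain fitted against DMSO.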
# [4] = TOX21_p53_BLA_p4_viability: Viability Assessment in the Tox21 HCT-116 p53 Agonism Beta-lactamase Assay, Phase 4 (AID 2283597);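 note: hits lower the luminescence signal meaning cytotoxicity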
# Method in brief: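 Cells plated, 5 h pre-incubation; DMSO compounds pinned (217-fold dilution); 16 h, 37C/5% CO2; CCF4-AM 2 h RT; CellTiter-Glo 30 min RT; luminescence read.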
# [5] = molecular target: Cellular tumor antigen p53 (Homo sapiens) (UniProt P04637); test: TOX21_p53_BLA_p5_ratio: Tox21 HCT-116 p53 Agonism Beta-lactamase Assay, Ratio, Phase 5 (AID 2283599)
# Method in brief: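 HCT-116 p53-bla cells (4000/well) plated 5 h, dosed with compound (217-fold DMSO dilution) for 16 h at 37 C; CCF4-AM substrate 2 h at room temperature. Activity is the 460/530 nm emission ratio (405 nm excitation), fitted in gain-of-signal direction versus DMSO.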
# [6] = TOX21_p53_BLA_p3_viability: Viability Assessment in the Tox21 HCT-116 p53 Agonism Beta-lactamase Assay, Phase 3 (AID 2283593);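 note: cells exposed to compound for 16 h before reading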
# Method in brief: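 HCT116 cells, 4000/well, dosed 5 h after plating by pin transfer (217-fold dilution from DMSO stock) and incubated 16 h at 37C, 5% CO2. Viability read as ATP luminescence with CellTiter-Glo after 30 min at room temperature.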
# [7] = TOX21_p53_BLA_p5_viability: Viability Assessment in the Tox21 HCT-116 p53 Agonism Beta-lactamase Assay, Phase 5 (AID 2283600)
# Method in brief: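 4000 cells/well; 5 h pre-incubation; DMSO compounds pin-transferred, 217-fold dilution; 16 h, 37C/5% CO2; CCF4-AM 2 h RT; CellTiter-Glo 30 min RT; luminescence.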
# [8] = molecular target: Cellular tumor antigen p53 (Homo sapiens) (UniProt P04637); test: TOX21_p53_BLA_p4_ratio: Tox21 HCT-116 p53 Agonism Beta-lactamase Assay, Ratio, Phase 4 (AID 2283601)
# Method in brief: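 HCT-116 p53 beta-lactamase reporter cells (4000/well) preincubated 5 h, then compound (217-fold dilution of DMSO stock) for 16 h at 37C. CCF4-AM substrate added 2 h at room temperature; 460/530 nm emission ratio fitted upward versus DMSO.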
# [9] = CCTE_Harrill_HTTr_Viability_MCF7: CCTE's 6-hour Cell Viability Assessment for the High-Throughput Transcriptomics (HTTr) Platform, in MCF-7 cells cultured in DMEM + 10% fetal bovine serum, Harrill Lab (AID 2284010; active = hit-call score of the fitted dose curve at least 0.9, where 1 is the maximum; inactive = score below 0.9)
# Method in brief: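 MCF-7 cells in DMEM + 10% FBS, 384-well, exposed 6 h to an eight-point dilution series. Membrane integrity scored by high-content imaging of propidium iodide exclusion; bidirectional fit versus DMSO.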
# [10] = CCTE_Harrill_HTTr_Apoptosis_MCF7: CCTE's 6-hour Apoptosis Assessment for the High-Throughput Transcriptomics (HTTr) Platform, in MCF-7 cells cultured in DMEM + 10% fetal bovine serum, Harrill Lab (AID 2284011; active = hit-call score of the fitted dose curve at least 0.9, where 1 is the maximum; inactive = score below 0.9)
# Method in brief: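 MCF-7 (DMEM + 10% FBS), 384-well; 8-pt dilution series, 6 h chemical exposure; caspase-3/7 activation via CellEvent Caspase 3/7 Green, HCI; bidirectional fit vs DMSO.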
# [11] = CCTE_Harrill_HTTr_CellCount_MCF7: CCTE's Cell Proliferation Assessment for the High-Throughput Transcriptomics (HTTr) Platform, Harrill Lab (AID 2284012);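 note: cells exposed to compound for six hours; intended direction is loss of nuclei count meaning fewer cells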
# Method in brief: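 MCF7 cells exposed 6 hours to an eight-point dilution series; Hoechst-stained nuclei counted by high-content imaging. Bidirectional curve fitting against DMSO baseline.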
# [12] = CCTE_Shafer_MEA_dev_per_burst_spike_percent: CCTE's Neural Network Formation Assay for Percent of Spikes in a Burst, Shafer Lab (AID 2284032; active = hit-call score of the fitted dose curve at least 0.9, where 1 is the maximum; inactive = score below 0.9;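 note: fitted as a decrease in burst spike percentage below DMSO baseline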)
# Method in brief: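 Rat primary cortical neurons on 16-electrode MEA wells, dosed from plating day 0 for 12 days with renewal on DIV 5 and 9; spikes-in-bursts percentage averaged over bursting electrodes, collapsed as AUC across days 5, 7, 9, 12; loss direction versus DMSO.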
# [13] = CCTE_Shafer_MEA_dev_active_electrodes_number: CCTE's Neural Network Formation Assay for Number of Active Electrodes, Shafer Lab (AID 2284040)
# Method in brief: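 Primary rat cortical neurons on 16-electrode MEA wells, exposed from day 0 through day 12 with compound renewed at DIV 5 and 9 feeds. Active electrodes (mean firing ≥5 spikes/min) counted at DIV 5, 7, 9, 12; trapezoidal AUC across days, loss-of-signal versus DMSO.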
# [14] = CCTE_Shafer_MEA_dev_burst_rate: CCTE's Neural Network Formation Assay for Burst Rate, Shafer Lab (AID 2284042; active = hit-call score of the fitted dose curve at least 0.9, where 1 is the maximum; inactive = score below 0.9)
# Method in brief: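 Primary rat cortical neurons on PEI-coated 48-well MEA plates (laminin added with cells at plating) (16 electrodes/well), exposed from plating to day 12, dosing renewed at DIV 5 and 9. Burst rate averaged over active electrodes, recorded DIV 5, 7, 9, 12, summarized as AUC; loss versus DMSO.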
# [15] = CCTE_Shafer_MEA_dev_bursting_electrodes_number: CCTE's Neural Network Formation Assay for Number of Bursting Electrodes, Shafer Lab (AID 2284043);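 note: potency is for loss of bursting electrodes relative to DMSO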
# Method in brief: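 Primary rat cortical neurons plated on 16-electrode MEA wells, exposed from day 0 with compound renewed at DIV 5 and 9. Electrodes bursting ≥1 burst per 2 min counted on days 5, 7, 9 and 12; trapezoidal AUC across days, fitted for loss versus DMSO.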
# [16] = CCTE_Shafer_MEA_dev_burst_duration_mean: CCTE's Neural Network Formation Assay for Mean Burst Duration, Shafer Lab (AID 2284045; active = hit-call score of the fitted dose curve at least 0.9, where 1 is the maximum; inactive = score below 0.9)
# Method in brief: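 Primary rat cortical neurons on 48-well 16-electrode MEA plates, exposed from day 0 with renewal at DIV 5 and 9; spontaneous activity recorded on days 5, 7, 9, 12. Well-mean burst duration across bursting electrodes, collapsed as trapezoidal AUC; DMSO baseline.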
# [17] = CCTE_Shafer_MEA_dev_interburst_interval_mean: CCTE's Neural Network Formation Assay for Mean Interburst Interval, Shafer Lab (AID 2284046; active = hit-call score of the fitted dose curve at least 0.9, where 1 is the maximum; inactive = score below 0.9;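 note: well-mean interburst interval of bursting electrodes as AUC over four recording days; curve fitted for decrease in interburst interval relative to DMSO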)
# Method in brief: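 Recordings on days 5, 7, 9 and 12 give well-mean interburst interval across actively bursting electrodes, summarized as area under the curve. Cultures: rat cortical neurons, continuous exposure from day 0, compound renewed at feeds; decrease analyzed versus DMSO.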
# [18] = CCTE_Shafer_MEA_dev_inter_network_spike_interval_mean: CCTE's Neural Network Formation Assay for Mean Inter-network Spike Interval, Shafer Lab (AID 2284047; active = hit-call score of the fitted dose curve at least 0.9, where 1 is the maximum; inactive = score below 0.9)
# Method in brief: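 Primary rat cortical neurons on 16-electrode MEA wells, exposed from plating day 0 through DIV 12, compound renewed at DIV 5 and 9 media changes. Mean interval between network-spike peaks recorded DIV 5, 7, 9, 12; collapsed as trapezoidal AUC, fitted downward versus DMSO.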
# [19] = CCTE_Shafer_MEA_dev_network_spike_number: CCTE's Neural Network Formation Assay for Number of Network Spikes, Shafer Lab (AID 2284048; active = hit-call score of the fitted dose curve at least 0.9, where 1 is the maximum; inactive = score below 0.9)
# Method in brief: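 Primary rat cortical neurons on PEI/laminin 48-well MEA plates, dosed from plating day 0 for 12 days, renewed at DIV 5 and 9. Network spike counts recorded DIV 5, 7, 9, 12, collapsed as trapezoidal AUC; DMSO baseline.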
# [20] = CCTE_Shafer_MEA_dev_network_spike_peak: CCTE's Neural Network Formation Assay for Mean Number of Electrodes in Network Spike, Shafer Lab (AID 2284049; active = hit-call score of the fitted dose curve at least 0.9, where 1 is the maximum; inactive = score below 0.9;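 note: fitted for loss of signal meaning fewer electrodes in network spikes than DMSO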)
# Method in brief: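 Network-spike peak electrode count from recordings on days 5, 7, 9 and 12 was combined as trapezoidal area under the curve. Rat cortical cultures were treated continuously from plating, with compound renewed at each feed (DIV 5, 9); fits versus DMSO.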
# [21] = CCTE_Shafer_MEA_dev_spike_duration_mean: CCTE's Neural Network Formation Assay for Mean Spike Duration, Shafer Lab (AID 2284051; active = hit-call score of the fitted dose curve at least 0.9, where 1 is the maximum; inactive = score below 0.9;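 note: mean network spike duration pooled as area under curve over DIV 5 to 12 recordings; potency for a decrease in mean network spike duration versus DMSO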)
# Method in brief: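 Primary rat cortical neurons on 16-electrode MEA wells (PEI-coated, laminin in plating drop), exposed from plating through DIV 12 with compound renewed at DIV 5 and 9. Mean network-spike duration recorded DIV 5, 7, 9, 12; trapezoidal AUC across days, DMSO baseline.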
# [22] = CCTE_Shafer_MEA_dev_network_spike_duration_std: CCTE's Neural Network Formation Assay for Standard Deviation of Network Spike Duration, Shafer Lab (AID 2284052; active = hit-call score of the fitted dose curve at least 0.9, where 1 is the maximum; inactive = score below 0.9;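 note: area under curve of spike duration SD across recording days 5 to 12; hits are decreases in network spike duration SD versus DMSO vehicle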)
# Method in brief: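 Primary rat cortical neurons on PEI-coated 16-electrode MEA wells, exposed from plating day 0 through day 12 with compound renewed at DIV 5 and 9. Network spike duration SD recorded on days 5, 7, 9, 12, collapsed as trapezoidal AUC; loss-of-signal fit versus DMSO.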
# [23] = CCTE_Shafer_MEA_dev_per_network_spike_spike_number_mean: CCTE's Neural Network Formation Assay for Mean Number of Spikes in a Network Spike, Shafer Lab (AID 2284053; active = hit-call score of the fitted dose curve at least 0.9, where 1 is the maximum; inactive = score below 0.9)
# Method in brief: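 Primary rat cortical neurons on 48-well, 16-electrode MEA plates were exposed from plating to DIV 12, with dosing renewed on DIV 5 and 9. Spikes per network spike (0.05 s peak window) were recorded on DIV 5, 7, 9 and 12 and collapsed as trapezoidal AUC versus DMSO.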
# [24] = CCTE_Shafer_MEA_dev_per_network_spike_spike_percent: CCTE's Neural Network Formation Assay for Percent of Spikes in a Network Spike, Shafer Lab (AID 2284054; active = hit-call score of the fitted dose curve at least 0.9, where 1 is the maximum; inactive = score below 0.9)
# Method in brief: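 Rat primary cortical neurons were grown on 48-well MEA plates (16 electrodes/well), exposed from plating day 0 through day 12, with treatment renewed on DIV 5 and 9. Percent of spikes within 0.05 s network-spike peaks was measured, summarised as AUC across days 5, 7, 9, 12.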
# [25] = CCTE_Shafer_MEA_dev_LDH: CCTE's Lactate Dehydrogenase Assay for Cytotoxicity in the Neural Network Formation Assay, Shafer Lab (AID 2284068);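 note: exposure for twelve days from plating with re-dosing on DIV 5 and 9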
# Method in brief: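 Primary rat cortical neurons were plated on PEI/laminin MEA plates and exposed from day 0 for twelve days, with compound renewed at DIV 5 and 9. Cytotoxicity was determined by spectrophotometric LDH assay relative to DMSO.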
# [26] = CCTE_Shafer_MEA_dev_mutual_information_norm: CCTE's Neural Network Formation Assay for Mutual Information Normalization, Shafer Lab (AID 2284091; active = hit-call score of the fitted dose curve at least 0.9, where 1 is the maximum; inactive = score below 0.9)
# Method in brief: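 Primary rat cortical neurons on PEI-coated 48-well MEA plates, 1.5 x 10^5 cells/well, exposed from day 0 through day 12 with re-dosing at DIV 5 and 9. Mutual information between electrodes recorded days 5, 7, 9, 12; trapezoidal AUC, loss-of-signal fit versus DMSO.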
# [27] = CCTE_Shafer_MEA_dev_correlation_coefficient_mean: CCTE's Neural Network Formation Assay for Mean Correlation Coefficient, Shafer Lab (AID 2284093; active = hit-call score of the fitted dose curve at least 0.9, where 1 is the maximum; inactive = score below 0.9;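 note: well mean pairwise spike train correlation integrated as AUC over recording days 5 to 12; potency fitted for loss of correlation relative to DMSO vehicle wells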)
# Method in brief: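 Spontaneous activity recorded on days 5, 7, 9 and 12 post-plating; pairwise spike correlations are averaged across active electrodes and collapsed to an area-under-curve. Rat cortical cultures are dosed from plating through 12 days, with compound renewed at media changes.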
# [28] = TAMU_PeakParms_SingleDonor1434_Chronotropy: Texas A&M University (TAMU) 1.5-hr Human Induced Pluripotent Stem Cell (iPSC)-derived Cardiomyocytes Calcium (Ca+2) Flux Assay for Cardiotoxicity: Chronotropy (changes in peak frequency) (AID 2284217; active = hit-call score of the fitted dose curve at least 0.9, where 1 is the maximum; inactive = score below 0.9); settings: actives raise or lower the signal
# Method in brief: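 iPSC-derived cardiomyocytes (single donor 1434) dosed at 0.2, 1, 10 and 100 uM in 0.5% DMSO for 1.5 h at 37C; Ca2+ dye fluorescence gave average beat frequency. Zero-beat points removed; bidirectional fit versus DMSO, POD as EC05.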
# [29] = TAMU_PeakParms_SingleDonor1434_Asystole: Texas A&M University (TAMU) 1.5-hr Human Induced Pluripotent Stem Cell (iPSC)-derived Cardiomyocytes Calcium (Ca+2) Flux Assay for Cardiotoxicity: Asystole (quiescence of beating) (AID 2284328)
# Method in brief: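 Donor 1434 iPSC-cardiomyocytes exposed 90 min at 37C, 5% CO2, to 0.2, 1, 10 and 100 uM in 0.5% DMSO. Ca2+ dye fluorescence gave average peak frequency; POD is EC95, a 95% beat-rate drop versus controls.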
# Cellular tumor antigen p53 (Homo sapiens), sequence (P04637 whole entry, looked up): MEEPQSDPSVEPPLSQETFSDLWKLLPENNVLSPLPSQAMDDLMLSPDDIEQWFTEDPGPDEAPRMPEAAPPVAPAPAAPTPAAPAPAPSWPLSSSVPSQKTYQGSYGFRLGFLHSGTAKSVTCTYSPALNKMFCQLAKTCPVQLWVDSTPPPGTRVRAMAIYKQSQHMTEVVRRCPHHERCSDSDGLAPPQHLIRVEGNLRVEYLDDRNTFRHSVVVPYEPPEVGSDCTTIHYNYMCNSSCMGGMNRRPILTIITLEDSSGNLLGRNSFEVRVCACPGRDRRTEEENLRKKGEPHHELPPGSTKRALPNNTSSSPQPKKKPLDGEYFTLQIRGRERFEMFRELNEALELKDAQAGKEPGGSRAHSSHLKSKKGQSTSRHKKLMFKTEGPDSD
compound,measurement,setting,value
CC(C)SCc1ccco1,outcome,[1],inactive
same,outcome,[2],inactive
same,outcome,[3],inactive
same,outcome,[4],inactive
same,outcome,[5],inactive
C1C[C@@H]2[C@H]3CC[C@H](C3)[C@@H]2C1,outcome,[1],inactive
same,outcome,[2],inactive
same,outcome,[6],inactive
same,outcome,[7],inactive
same,outcome,[8],inactive
CCOc1ccc(O)cc1,outcome,[1],inactive
same,outcome,[2],inactive
same,outcome,[3],inactive
O=C1c2ccccc2C(=O)C1c1ccc(Br)cc1,outcome,[1],inactive
same,outcome,[2],inactive
same,outcome,[6],inactive
same,outcome,[7],inactive
same,outcome,[8],inactive
CN(C)CCOC(c1ccc(Cl)cc1)c1ccccn1 (configuration not stated),outcome,[1],inactive
same,outcome,[2],inactive
same,outcome,[3],inactive
same,outcome,[4],inactive
same,outcome,[5],inactive
C/C(=N\O)c1ccc(OCC(=O)N2CCCCC2)cc1,outcome,[1],inactive
same,outcome,[2],inactive
same,outcome,[6],inactive
same,outcome,[7],inactive
c1ccc2cc3c4ccccc4c4ccccc4c3cc2c1,outcome,[1],inactive
same,outcome,[2],inactive
same,outcome,[6],inactive
same,outcome,[7],inactive
same,outcome,[9],inactive
same,outcome,[10],inactive
same,outcome,[11],inactive
same,AC50,[12],1970 nM (active)
same,outcome,[13],inactive
same,outcome,[14],inactive
same,AC50,[15],3010 nM (active)
same,outcome,[16],inactive
same,outcome,[17],inactive
same,outcome,[18],inactive
same,outcome,[19],inactive
same,AC50,[20],1980 nM (active)
same,AC50,[21],2970 nM (active)
same,outcome,[22],inactive
same,outcome,[23],inactive
same,AC50,[24],3230 nM (active)
same,AC50,[25],2330 nM (active)
same,outcome,[26],inactive
same,AC50,[27],3220 nM (active)
same,AC50,[28],710 nM (active)
same,outcome,[29],inactive
